High-throughput results (PubChem BioAssay)
Only some compounds are listed: those with a hit (about 4.3% of all), similar ones and a draw of the others.
uPA generation: qHTS for Inhibitors of Cell Surface uPA Generation. Potency, µM (series often up to 38.3 µM), for inactives: at the highest dose activity change, negative = inhibition, actives largely listed as inhibitors. hit rate 0.31% among 330,000. cell surface uPA generation assay, qHTS; active means well fitted inhibition curve with a large enough effect; inconclusive means small, poorly fitted or top-dose-only effect; inactive means no such curve, though single readings can be large or run the other way; tested in mouse RAW 264.7 cells; further: potency means the concentration at half of the fitted maximal effect; on the % scale 0 is the no-effect control and ±100 the full control effect; nearly all actives have a fitted effect of over 55% in size
MCF10A rerep: A quantitative high throughput screen for small molecules that induce DNA re-replication in MCF 10a normal breast cells; MCF 10A DNA re-replication, Hoechst nuclear intensity, 48 h; Potency, µM (titrated, usually from 46.1 µM), inactives show at the highest dose activity, positive = re-replication, most hits filed as activators; hit rate 2.9% among 350,000; AID 624296, 2012; further: potency means the concentration at half of the fitted maximal effect; % of control where 0% means no effect; nearly all actives have a fitted effect of over 50% in size
Giardia kill: Small Molecules that selectively kill Giardia lamblia: qHTS. hit rate 0.15% among 340,000. Giardia lamblia trophozoite viability. activity change, % at 7.66 µM, hits read low; in the data active means activity change below about -80%; inconclusive means between about -30% and that limit;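 further: parasites exposed to compound for two days anaerobically before the ATP read; on the % scale 0 is the no-effect control and ±100 the full control effect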
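Killing of trophozoites was scored by loss of ATP luminescence after a 48 hrs anaerobic exposure to compounds at 37 deg C, using 100 cells per well.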
SW480 rerep: A quantitative high throughput screen for small molecules that induce DNA re-replication in SW480 colon adenocarcinoma cells; SW480 DNA re-replication, Hoechst DNA content imaging, 48 h; Potency, µM (doses to about 46.1 µM), without a hit: top-dose re-replication activation, actives largely listed as activators; hit rate 1.8% among 340,000; AID 624297, 2012; further: potency means the concentration at half of the fitted maximal effect; % of control where 0% means no effect; nearly all actives have a fitted effect of over 55% in size
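Treated cells incubate 48 hr (37 C, 5% CO2), are stained 40 min with Hoechst, and nuclear fluorescence is enumerated; a rise in nuclei with high DNA signal marks re-replication.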
* hit, by the source's call; ? = inconclusive; . = not tested or not shown. Unless noted, the call rests on the fitted dose curve; in most records, active means well fitted activation curve with a large enough effect; inconclusive means small, poorly fitted or top-dose-only effect; inactive means no such curve, though single readings can be large or run the other way.

SMILES	uPA generation	MCF10A rerep	Giardia kill	SW480 rerep
CCN(CC)c1ccc(NC(=O)c2cc(Cl)ccc2OC)cc1	-5.5%	?	-10.1	-1.7%
CSC(=Nc1ccccc1)N=C(SCc1ccccc1)N(C)C	-10.5%	?	17.3	7.31µM*
Nc1c(C(=O)NCc2ccccc2)sc2nc(N3CCOCC3)c3c(c12)CCCC3	4.8%	8.2%	10.2	6.9%
COc1ccc(Cn2c(N)c(C#N)c3nc4ccccc4nc32)cc1OC	0.5%	?	14.6	10.3µM*
O=c1c2ccccc2nc(SCc2cccc(F)c2)n1C1CCCC1	-0.1%	18.4µM*	8.8	10.6%
COc1ccc(NS(=O)(=O)c2cc(NC(=O)c3ccc(Cl)cc3)ccc2N2CCOCC2)cc1	-17.6%	2.31µM*	12.0	1.46µM*
CCOc1ccc(OCc2ccc(C(=O)N3N=C(C(F)F)CC3(O)C(F)F)o2)cc1 (configuration not stated)	.	0.8%	24.6	4.3%
COc1ccc(CCn2c(N)c(C#N)c3nc4ccccc4nc32)cc1OC	5.6%	?	-0.7	?
COc1ccc(OC)c(C2C=C(c3ccc(C)c(C)c3)Nc3nnnn32)c1 (configuration not stated)	-12.4%	?	-3.6	7.31µM*
COc1ccc(/C=C2/N=C(SCC(=O)Nc3cc(C)on3)N(c3ccccc3)C2=O)cc1	0.2%	20.6µM*	1.4	1.9%
Cc1ccc2oc(C(=O)N(C)Cc3ccc(C)o3)c(C)c2c1	?	23.1µM*	-14.0	?
COc1cccc(-c2cc(=O)c3cc(NC(=O)c4ccc(N(C)C)cc4)ccc3[nH]2)c1	?	0.411µM*	10.0	0.581µM*
c1ccc(C2=NN(c3ccccc3)C(c3ccco3)C2)cc1 (configuration not stated)	-5.3%	?	-2.7	?
CCC(C)C(N)C(=O)N1CCCC1C(=O)NC(C(=O)O)C(C)CC (configuration not stated)	12.0%	.	-14.8	-0.6%
CN(CCOc1ccccc1)C(=O)c1ccc(N2CCCC2)c([N+](=O)[O-])c1	0.9%	-14.2%	-9.6	4.1%
COC(=O)c1ccc(OC(=O)CS(=O)c2ccccc2[N+](=O)[O-])cc1 (configuration not stated)	2.3%	9.4%	-7.9	-22.1%
CN(C(=O)c1cccc(NC(=O)Cc2cccc(NC(=O)C3CCN(C(=O)CCc4ccccc4)CC3)c2)c1)C1CC1	-18.2%	9.8%	38.9	0.9%
O=S1(=O)c2ccc(Br)cc2N2CCC[C@@H]2CN1Cc1ccc(Cl)cc1	?	?	16.9	?
CCCCn1c(=NC(=O)c2ccco2)c(C(=O)OCC)cc2c(=O)n3cccc(C)c3nc21	?	6.51µM*	10.7	18.4µM*
O=C1c2cc([N+](=O)[O-])cc3cc([N+](=O)[O-])cc(c23)C(=O)N1c1ccccn1	-5.1%	?	?	20.6µM*
COc1ccc(C2CC(=O)N3C(=C2C#N)SCC3(O)c2ccccc2)cc1 (configuration not stated)	.	21.0%	8.8	-2.2%
CCOC(=O)C1=C(CC)Nc2ccccc2N=C1NC(=O)c1cc(C)on1	1.1%	7.9%	4.8	-8.2%
COc1ccc(OC)c(-c2csc(NC(=O)c3ccc(F)cc3)n2)c1	?	6.51µM*	-11.7	?
Cc1cc(C)cc(NC2=NC3(CCCCC3)N=C(N)N2)c1	0.4%	20.6µM*	-28.7	?
CSCCOC(=O)c1[nH]c2c(c1C)C(=O)CC(c1ccco1)C2 (configuration not stated)	?	?	-3.0	1.3µM*
SMILES	uPA generation	MCF10A rerep	Giardia kill	SW480 rerep
COc1cc(OC)c(C(=O)Nc2cc(Cl)ccc2-n2cncn2)cc1OC	-5.6%	-15.9%	3.8	5.17µM*
O=C(Nc1ccc(N2CCOCC2)c(Cl)c1)c1ccc([N+](=O)[O-])o1	?	?	-89.5*	6.1%
CCCN1CCC(=O)N(C(CSc2ccc(Br)cc2)CC(C)C)CC1 (configuration not stated)	.	.	9.0	.
CCOc1ccc2nc(NS(=O)(=O)Cc3ccccc3)sc2c1	-13.5%	0.231µM*	-6.1	?
CC(=O)Nc1ccc2ccc3cccc4ccc1c2c34	-0.2%	6.51µM*	3.7	20.6µM*
CCCC(=O)NC(NC(=S)Nc1ccc(N=Nc2ccccc2)cc1)C(Cl)(Cl)Cl (configuration not stated)	-8.9%	13µM*	2.3	6.0%
CCC(CO)Oc1cc(NCc2ccncc2)c2ncn(C(C)C)c2c1 (configuration not stated)	5.4%	18.0%	6.9	3.0%
